Experimental findings from PubChem BioAssay (NCI) are described below.

Test systems include HCT-15 colon; HT29 colon; SNB-19 CNS; U251 CNS; PC-3 prostate; SK-MEL-5 melanoma; UACC-62 melanoma; LOX IMVI melanoma; SK-MEL-28 melanoma; SK-MEL-2 melanoma; SN12C renal; UO-31 renal; TK-10 renal; ACHN renal; CAKI-1 renal; A498 renal; CCRF-CEM leukemia; MOLT-4 leukemia; EKVX NSCLC.
Assay in all cases: NCI-60 one-dose screen, 48 h (100 = growth as untreated, 0 = no growth, -100 = all killed)
Common to all, as to conditions: 10 µM unless noted

Compounds without any hit were thinned out: in the full panel of roughly 83,000, 20% have a hit.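 Each cell line was grown in a 96-well plate and treated with one concentration of compound for 48 hours. Values below 10 were considered active.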 A number with no mark means an inactive call. The source made the active and inactive calls.

For `COc1ccc(C2C=C(c3ccc(OC)c(OC)c3)N=C3SC=C(C)N32)c(Br)c1` (configuration not stated), the growth with HCT-15 colon was 92.8%; in the assay on HT29 colon it was 107%; in the assay with SNB-19 CNS, 110%; with U251 CNS, 96.3%; in the assay on PC-3 prostate it was 103%; in the assay on SK-MEL-5 melanoma, 100%. In addition, the growth with UACC-62 melanoma is 106%; in the assay on LOX IMVI melanoma, 109%; in the assay on SK-MEL-28 melanoma it was 110%; with SK-MEL-2 melanoma, 101%; with SN12C renal, 108%; in the assay on UO-31 renal it was 94.8%. Moreover, the growth in the assay on TK-10 renal is 107%; in the assay with ACHN renal it was 95%; in the assay with CAKI-1 renal it was 99.9%; in the assay on A498 renal, 115%; with CCRF-CEM leukemia, 101%; in the assay with MOLT-4 leukemia it was 84%.

Take `CC12CCC3C4(C)COC(c5ccccc5Cl)OC4CCC3(C)C1CC(C1=CCOC1=O)O2` (configuration not stated): the growth in the assay on HCT-15 colon was 41.2%; in the assay with HT29 colon, 57.1%; in the assay with SNB-19 CNS, 78.7%; in the assay with U251 CNS it was 74.1%; with PC-3 prostate it was 47.9%; in the assay on SK-MEL-5 melanoma, 17.1%. For the same compound, the growth with UACC-62 melanoma is 45.8%; with LOX IMVI melanoma it was 58.6%; in the assay with SK-MEL-28 melanoma, 60.5%; in the assay on SK-MEL-2 melanoma, 77.4%; in the assay with EKVX NSCLC, 63.7%; with SN12C renal it was 70.2%. In addition, the growth was 53.9% in the assay with UO-31 renal; 58.8% with ACHN renal; 56.1% in the assay with CAKI-1 renal; 50.8% in the assay with A498 renal; 66.8% with CCRF-CEM leukemia; 34.5% in the assay with MOLT-4 leukemia.

Regarding `Cc1ccc(S(=O)(=O)NCCNc2cc(-c3cn(C(C)(C)C)nc3-c3cccc(O)c3)ccn2)cc1`, the growth was 31.1% in the assay with HCT-15 colon; 17.2% with HT29 colon; 84.4% in the assay with SNB-19 CNS; 62.9% in the assay with U251 CNS; 46.7% with PC-3 prostate; 30.9% in the assay with SK-MEL-5 melanoma. Also, the growth in the assay with UACC-62 melanoma was 77%; in the assay with LOX IMVI melanoma, 47.4%; in the assay on SK-MEL-28 melanoma it was 57.7%; in the assay with SK-MEL-2 melanoma, 84.3%; in the assay on EKVX NSCLC, 64.6%; in the assay with SN12C renal, 66.5%. Moreover, the growth in the assay on UO-31 renal was 58%; with ACHN renal, 78.9%; with CAKI-1 renal, 77%; in the assay on A498 renal, 80.8%; with CCRF-CEM leukemia, 60.7%; in the assay with MOLT-4 leukemia, 48.4%.

As to `COc1cc(-c2nn(-c3cccc(NC(=O)Nc4cc(C(F)(F)F)cc(C(F)(F)F)c4)c3)cc2-c2ccncc2)ccc1Cl`, the growth in the assay on HCT-15 colon was 2.59% (active); in the assay on HT29 colon it was -41.2% (active); with SNB-19 CNS it was 6.55% (active); with U251 CNS, -81.7% (active); in the assay on PC-3 prostate, -55.2% (active); in the assay on SK-MEL-5 melanoma, -96.1% (active). In addition, the growth with UACC-62 melanoma was -55.9% (active); with LOX IMVI melanoma, -91.3% (active); in the assay with SK-MEL-28 melanoma, -28.9% (active); in the assay with SK-MEL-2 melanoma, -52.1% (active); in the assay on SN12C renal, -8.08% (active); with UO-31 renal, -29.2% (active). For the same compound, the growth is -26.7% (active) with TK-10 renal; 10.5% in the assay on ACHN renal; 18.5% in the assay with CAKI-1 renal; -14.6% (active) in the assay with A498 renal; -27.3% (active) in the assay with CCRF-CEM leukemia; -24.5% (active) in the assay with MOLT-4 leukemia.

As to `Cc1ccc(S(=O)(=O)Nc2c(Br)cc(Br)cc2C(N)=O)cc1`, the growth in the assay with HCT-15 colon is 103%; with HT29 colon, 128%; in the assay on SNB-19 CNS it was 90.2%; in the assay with U251 CNS it was 106%; in the assay with PC-3 prostate it was 96.3%; with SK-MEL-5 melanoma it was 99.9%. For the same compound, the growth was 98.5% with UACC-62 melanoma; 102% in the assay with LOX IMVI melanoma; 100% in the assay with SK-MEL-28 melanoma; 113% in the assay with SK-MEL-2 melanoma; 101% in the assay with SN12C renal; 91.9% in the assay with UO-31 renal. Besides, the growth is 161% in the assay with TK-10 renal; 101% in the assay with ACHN renal; 103% with CAKI-1 renal; 107% in the assay on A498 renal; 95.1% in the assay with CCRF-CEM leukemia.

Consider `COc1ccc(S(=O)(=O)n2cc(C(=O)C(=O)Nc3ccncc3)c3ccccc32)cc1F`, for which the growth with HCT-15 colon is 84.2%; in the assay with HT29 colon, 83.9%; in the assay with SNB-19 CNS it was 78.9%; in the assay with U251 CNS, 77.4%; in the assay with PC-3 prostate, 79.8%; in the assay with SK-MEL-5 melanoma, 73.5%. Moreover, the growth in the assay on UACC-62 melanoma was 65.5%; in the assay on LOX IMVI melanoma it was 70.2%; in the assay on SK-MEL-28 melanoma, 92.2%; with EKVX NSCLC, 39.5%; in the assay with SN12C renal, 73.7%; in the assay with UO-31 renal it was 81.8%. Moreover, the growth is 102% in the assay with TK-10 renal, 66.7% in the assay on ACHN renal, 55.3% in the assay with CAKI-1 renal and 73.4% with A498 renal.

`Cc1ccc(S(=O)(=O)NCCNc2nccc(-c3c(-c4ccc(O)cc4)nc4sccn34)n2)cc1`: the growth is 99.1% in the assay with HCT-15 colon; 78.9% with HT29 colon; 113% with SNB-19 CNS; 104% in the assay on U251 CNS; 86.5% with PC-3 prostate; 94.5% in the assay with SK-MEL-5 melanoma. Further, the growth was 91.4% with UACC-62 melanoma; 95.7% in the assay on LOX IMVI melanoma; 114% in the assay on SK-MEL-28 melanoma; 114% with SK-MEL-2 melanoma; 93.3% in the assay with SN12C renal; 84% with UO-31 renal. The growth in the assay on TK-10 renal was 121%; in the assay with ACHN renal it was 93%; in the assay on CAKI-1 renal, 98.2%; in the assay on A498 renal it was 104%; with CCRF-CEM leukemia, 86.8%; with MOLT-4 leukemia, 59%.

Regarding `COc1ccc(S(=O)(=O)Nc2cc(/C=C\c3cc(OC)c(OC)c(OC)c3)cc(OC)c2OC)cc1`, the growth was 15% in the assay with HCT-15 colon; 2.32% (active) in the assay on HT29 colon; 57.7% in the assay on SNB-19 CNS; 5.4% (active) in the assay with U251 CNS; 6.4% (active) in the assay on PC-3 prostate; -6.88% (active) with SK-MEL-5 melanoma. Further, the growth is 46% in the assay on UACC-62 melanoma; 21.5% in the assay with LOX IMVI melanoma; 67.8% with SK-MEL-28 melanoma; 18.3% with SK-MEL-2 melanoma; 23.3% in the assay with SN12C renal; 21% in the assay with UO-31 renal. For the same compound, the growth in the assay with TK-10 renal was 64.9%; with ACHN renal, 26.4%; in the assay with CAKI-1 renal, 22.9%; with A498 renal, -11.5% (active); with CCRF-CEM leukemia, 13.7%.

On to `COc1ccc(C2=Nn3c(nnc3-n3nc(C)cc3C)SC2)cc1`, for which the growth in the assay on HCT-15 colon was 17.1%; in the assay with HT29 colon it was -17% (active); in the assay with SNB-19 CNS, 46%; with U251 CNS, 15.5%; in the assay with PC-3 prostate, 9.91% (active); in the assay on SK-MEL-5 melanoma it was 0.149% (active). Further, the growth was 39.5% in the assay with UACC-62 melanoma; 26.9% in the assay on LOX IMVI melanoma; 54.8% with SK-MEL-28 melanoma; 16.8% in the assay on SK-MEL-2 melanoma; 33.2% in the assay on SN12C renal; 45.8% in the assay with UO-31 renal. Further, the growth in the assay with TK-10 renal is 49%; in the assay on ACHN renal, 35.6%; in the assay with CAKI-1 renal, 53.1%; with CCRF-CEM leukemia it was 6.66% (active); with MOLT-4 leukemia it was 5.34% (active).
